{"source": "PubChem BioAssay (NCATS)", "note": "Results filed as inconclusive are left out. Active and inactive are the calls of the source. Calls follow the shape of the dose curve; as a rule, active = well fitted cell-killing curve with a large enough effect; inconclusive = small, poorly fitted or top-dose-only effect, or effect the other way; inactive = no such curve, though single readings can be large or run the other way. % is scaled to controls: 0 for no effect and ±100 for the full control effect; potency is read from the fitted curve at half-maximal effect.", "data": [{"test": "Cell Viability qHTS for small molecule stabilizers of the endoplasmic reticulum resident proteome (AID 1508629);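 also: compound exposure about 46 h in total before the viability read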", "conditions": "cell viability counter-screen, 100 nM thapsigargin for final 4 h", "description": "Assay Provider: Brandon K. Harvey Ph.D.\nNational Institute on Drug Abuse, National Institutes of Health, Baltimore, MD\nEndoplasmic reticulum (ER) dysregulation is associated with human pathologies including neurodegenerative, cardiovascular, muscular, and diabetic conditions. Maintenance of ER calcium is critical for functions of the ER and its depletion can lead to loss of ER resident proteins, in a process termed exodosis. Therapeutic compounds capable of attenuating the redistribution of ER proteins under pathological conditions may slow or stop disease progression. To identify such compounds, we performed a quantitative high-throughput screen (qHTS) using the SERCaMP assay, which monitors secretion of ER resident proteins triggered by calcium depletion.\nSERCaMP was initially developed as a reporter of ER calcium homeostasis using a Gaussia luciferase with a modified signal peptide and carboxy-terminus (GLuc-SERCaMP), modifications that confer secretion of the reporter in response to ER calcium depletion (Henderson et al., 2014). The assay was used to screen 9,501 compounds, including a collection of drugs approved by the FDA (US), EMA (EU), NHI (Japan), and HC (Canada) regulatory agencies (Huang et al., 2011). Since the SERCaMP reporter reflects the exodosis phenomenon (Trychta et al., 2018a), compounds identified in the screen have the potential to prevent exodosis by different mechanisms such as stabilizing ER calcium or augmenting ERS retrieval.\n1. Henderson, M.J., Wires, E.S., Trychta, K.A., Richie, C.T., and Harvey, B.K. (2014). SERCaMP: a carboxy-terminal protein modification that enables monitoring of ER calcium homeostasis. Mol Biol Cell 25, 2828-2839.\n2. Huang, R., Southall, N., Wang, Y., Yasgar, A., Shinn, P., Jadhav, A., Nguyen, D.T., and Austin, C.P. (2011). The NCGC pharmaceutical collection: a comprehensive resource of clinically approved drugs enabling repurposing and chemical genomics. Sci Transl Med 3, 80ps16.\n3. Trychta, K.A., Back, S., Henderson, M.J., and Harvey, B.K. (2018a). KDEL Receptors Are Differentially Regulated to Maintain the ER Proteome under Calcium Deficiency. Cell Rep 25, 1829-1840 e1826.\nSEQUENCE No. (1, 2, 3, etc.); […] (e.g., Cells, Incubation, Reagent, etc.); VALUE and DESCRIPTION.\n1; Reagent; 5 uL; 1000 SH-SY5Y cells per wells\n3; Compound; 23 nL; Control inhibitor / compound library\n5; Reagent; 100 nM; Thapsigargin\n7; Reagent; 5 uL; CellTiter-Glo (Promega)\n8; Time; 10 min; room temperature\n9; Detection; Luminescence; ViewLux imaging system\nNOTES (numbers refer to sequence above)\n1; SH-SY5Y human neuroblastoma cells stably expressing GLuc-SERCaMP (SH-SY5Y-GLuc-ASARTDL) cells were seeded in 1,536 well white tissue culture treated plates (Corning, Cat# 7464) in DMEM-high glucose-sodium pyruvate (ThermoFisher Scientific, Cat #10569) supplemented with 10% bovine growth serum (Hyclone), 10 U/ml penicillin (Gibco), 10 ug/ml streptomycin (Gibco), and 20 mM HEPES.\n2; Assay plates were incubated for 5 hr at 37C in a humidified incubator containing 5% CO2.\n3; qHTS libraries (23 nl, final concentrations of 1.53 uM, 7.67 uM, 38.3 uM) or controls (neutral control: DMSO, positive control: dantrolene) were added using a Kalypsis pin-tool Robotic System equipped with 1536 pinheads.\n4; Cells were then incubated for 42 hours at 37C, 5% CO2.\n5; Thapsigargin was added at 100 nM to deplete ER calcium stores.\n6; Cells were incubated for 4 hr (37C, 5% CO2).\n7; Cell viability was measured using the CellTiter-Glo Luminescent Cell Viability Assay (Promega). Briefly, an equal volume of reagent was added to each well. Plates were rotated for 2 min.\n8; Assay plates were incubated for 10 min at room temperature.\n9; Luminescence was measured using a ViewLux CCD imaging system (Perkin Elmer) equipped with clear filters.", "values": [{"smiles": "CC(C)(C)[C@]1(O)CCN2C[C@H]3c4ccccc4CCc4cccc(c43)[C@@H]2C1", "max response": "16.4% (inactive)"}, {"smiles": "O=C1N=C(O)CN1/N=C/c1ccc(-c2ccc([N+](=O)[O-])cc2)o1", "max response": "30.6% (inactive)"}, {"smiles": "COc1cc(C)c(Cc2cnc(N)nc2N)cc1OC", "max response": "8.8% (inactive)"}, {"smiles": "CC(=O)c1ccc2c(c1)N(CCCN(C)C)c1ccccc1S2", "max response": "-6.13% (inactive)"}, {"smiles": "CCN(CC)CCOC(=O)C1(C2CCCCC2)CCCCC1", "max response": "-2.82% (inactive)"}, {"smiles": "CNCCC(Oc1ccc(C(F)(F)F)cc1)c1ccccc1", "note": "(stereo not given)", "Potency": "25.1 µM (active)"}, {"smiles": "Cc1c(O)cccc1C(=O)N[C@@H](CSc1ccccc1)[C@H](O)CN1C[C@H]2CCCC[C@H]2C[C@H]1C(=O)NC(C)(C)C", "max response": "7.19% (inactive)"}, {"smiles": "O=c1cc(CO)occ1O", "max response": "8.05% (inactive)"}, {"smiles": "CN1CCCCC1CCN1c2ccccc2Sc2ccc(S(C)=O)cc21", "note": "(stereo not given)", "max response": "-1.8% (inactive)"}, {"smiles": "Cc1cc2nc3c(=O)[nH]c(=O)nc-3n(C[C@H](O)[C@H](O)[C@H](O)CO)c2cc1C", "max response": "11.4% (inactive)"}]}]}
